CYP2C9 act – human CYP2C9 activators, primary screen, biochemical, luminescence; AID 1024, 2008; activation factor at 5 µM; Cytochrome P450 2C9 (Homo sapiens), P11712; recombinant CYP2C9, luciferin-H conversion; stronger effect = higher value; factor 1 = untreated enzyme, 0 = blocked; 96,000 compounds, 1.4% hits;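 active means activation factor of 2 or more for CYP2C9 at a 5 µM dose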;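 further: 0 = sulfaphenazole-blocked wells and 1 = vehicle-only wells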
MRP1 act – H69AR viability gain despite doxorubicin, primary screen, MRP-1 activator project, H69AR cells, CellTiter-Glo; 140,000 compounds, 0.61% hits; viability rescue; AID 799, 2007; viability increase, % at 10 µM;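 active means viability gain under doxorubicin at or above a set limit, the compound median plus 3 SD, cut at about 4.7% in these data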;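 further: MRP-1 overexpressing cells given doxorubicin 25 µM after compound pretreatment; 18-22 h compound pretreatment then 72 h with doxorubicin before readout; 0% = doxorubicin-only wells and 100% = vehicle-treated cells without doxorubicin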
CYP2C9 inh – blockers of cytochrome P450 2C9 activity – biochemical, luminescence, ADME assay, primary screen | AID 777, 2007 | inhibition, % at 5 µM | P11712 | CYP2C9 Supersomes, luciferin-H conversion | 96,000 compounds, 20% hits;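 active means blocking of liver enzyme CYP2C9 beyond about 50% at 5 µM, limit read from the data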
CYP2C19 inh – blockers of cytochrome P450 2C19 activity – biochemical, luminescence, ADME assay, primary screen; P33261; CYP2C19 Supersomes, luciferin-H EGE luminescence, 30 min; inhibition, % at 5 µM; 96,000 compounds, 21% hits; AID 778, 2007;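 active means CYP2C19 inhibition above a set limit at 5 µM in the primary screen, cut at about 50% in these data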;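 further: plate controls were negative control wells for no effect and 2.5 mM tranylcypromine positive control for full effect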
Target sequence (P33261 whole entry, looked up): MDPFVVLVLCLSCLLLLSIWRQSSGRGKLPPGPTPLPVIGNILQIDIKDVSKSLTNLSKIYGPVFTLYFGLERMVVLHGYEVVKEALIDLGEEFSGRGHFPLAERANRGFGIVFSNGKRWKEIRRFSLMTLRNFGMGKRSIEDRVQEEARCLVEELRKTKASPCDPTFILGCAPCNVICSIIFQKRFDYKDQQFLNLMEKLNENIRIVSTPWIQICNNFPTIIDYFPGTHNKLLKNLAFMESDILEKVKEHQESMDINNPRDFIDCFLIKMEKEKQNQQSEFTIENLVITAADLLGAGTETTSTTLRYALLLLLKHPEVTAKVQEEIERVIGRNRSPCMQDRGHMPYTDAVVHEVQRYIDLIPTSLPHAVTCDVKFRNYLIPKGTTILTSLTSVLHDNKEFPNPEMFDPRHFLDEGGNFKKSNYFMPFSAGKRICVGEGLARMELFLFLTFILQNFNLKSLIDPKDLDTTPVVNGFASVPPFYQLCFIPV
CYP2C19 act – human CYP2C19 activators, primary screen, biochemical, luminescence. activation factor at 5 µM. Cytochrome P450 2C19 (Homo sapiens), P33261. recombinant CYP2C19, luciferin-H EGE luminescence; stronger effect = higher value; 0 = fully inhibited enzyme, 1 = untreated enzyme. 96,000 tested, under 10 active;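 active means activation factor of at least 2 at 5 µM in the primary screen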;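 further: 0 = wells with 2.5 mM tranylcypromine and 1 = vehicle-only wells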
MRP resist rev – reversal of MRP1-mediated doxorubicin resistance, primary screen, H69AR cells, doxorubicin co-treatment; H69AR cells + 2 uM doxorubicin, CellTiter-Glo, 72 h; differential viability (reversal), % at 10 µM; AID 602, 2007; 85,000 compounds, 0.04% hits;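 active means viability drop by adding the cancer drug above about 55%, with treated viability meeting a 40% cutoff, limit read from the data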;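 further: viability without doxorubicin minus viability with 2 µM doxorubicin for each compound; larger differential means the compound sensitizes cells more to doxorubicin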
* hit, by the source's call; . = not tested or not shown. Compounds with a hit are over-represented: about 21% of the library has one in this group of screens.

SMILES	CYP2C9 act	MRP1 act	CYP2C9 inh	CYP2C19 inh	CYP2C19 act	MRP resist rev
Cc1ccc(S(=O)(=O)N(CC(=O)NCCC2=CCCCC2)Cc2ccccc2)cc1	0.4	-5	57*	39	0.6	.
CCN(CC(=O)NC)S(=O)(=O)c1ccc(Br)cc1	1.3	-2	-26	52*	0.5	15
NS(=O)(=O)c1ccc(CCNC(=O)COC(=O)CCSc2ccc(Cl)cc2)cc1	.	-3	.	.	.	.
COCCCNc1nc2c(c(=O)[nH]c(=O)n2C)n1CCCc1ccccc1	0.6	-1	39	70*	0.3	11
O=C(CN1C(=O)c2ccccc2C1=O)N1CCN(C2c3ccccc3-c3ccccc32)CC1	.	-2	.	.	.	.
CSc1nc2sc3c(c2c2nnnn12)CCC3	0.9	.	11	62*	0.4	6
COC(=O)CSc1nnc(CNc2ccc(Cl)cc2)n1-c1ccccc1	0.7	-1	27	54*	0.5	-3
Cc1ccc2c(CSc3nc4ccccc4c(=O)n3CCCO)cc(=O)oc2c1C	0	0	96*	68*	0.3	16
O=C(Nc1ccc2c(c1)OCCO2)c1cc2sccc2n1Cc1ccc(F)cc1	0.2	-5	78*	60*	0.4	-3
O=C(Nc1ccc(O)cc1C(=O)O)c1ccc2c(c1)C(=O)N(Cc1ccco1)C2=O	0.4	-1	60*	-2	1	-4
O=C(NNC1=C(C(=O)C(F)(F)F)CCC1)c1ccccc1Cl	0	3	96*	-10	1.1	-18
COc1ccc(CCNS(=O)(=O)c2ccc(S(=O)(=O)N3CCCC3)cc2)cc1OC	0.4	-1	57*	36	0.6	-6
Cc1ccc(S(=O)(=O)N2CCN(c3ccc4nnc(-c5ccccc5)n4n3)CC2)cc1	0	-1	99*	95*	0.1	.
CCCn1c(SCC(=O)Nc2ccccc2Oc2ccccc2)n[nH]c1=O	0.3	-1	74*	81*	0.2	-38
CC1(c2ccc(Cl)cc2Cl)OCC(Cn2ccnc2)O1 (stereo not drawn)	0.2	-2	83*	99*	0	-33
COC(=O)CC1C(=O)NCCN1C(=O)NC1CCCCC1 (stereo not drawn)	1.1	0	-14	-12	1.1	7
CCCOC(=O)c1ccc(OCC(O)CN2CCN(C(=O)c3ccccc3)CC2)cc1 (stereo not drawn)	0.4	-1	64*	11	0.9	.
Cc1cc(S(=O)(=O)N2CCCCCC2)c(Cl)cc1Cl	1.9	-1	-89	73*	0.3	2
Nn1c(SC/C=C/c2ccccc2)nnc1-c1ccncc1	0.9	0	11	54*	0.5	15
CN(C(=O)CSc1nc(N)nn1-c1ccccc1)c1ccccc1	0.7	-1	33	84*	0.2	5
CCOc1ccc(-c2nn[nH]n2)cc1	1.2	0	-17	2	1	-7
O=C(Nc1nc2c(cc3c4c(cccc42)CC3)s1)c1ccccc1Cl	.	-2	.	.	.	.
COc1ccc(C2CCCN2C(=O)Nc2ccc(C)c(C)c2)cc1OC (stereo not drawn)	0.9	2	14	76*	0.2	-9
Cc1ccc(CNC(=O)CSc2nc(N3CCCCC3)nc(N3CCCCC3)n2)cc1	0.9	-2	11	71*	0.3	11
Cc1cccc(-n2ncc3c(N4CCC5(CC4)OCCO5)ncnc32)c1	.	.	.	.	.	-28
SMILES	CYP2C9 act	MRP1 act	CYP2C9 inh	CYP2C19 inh	CYP2C19 act	MRP resist rev
c1ccc(COc2ccc(OCCn3cncn3)cc2)cc1	0	-2	96*	92*	0.1	.
O=C1C=C(c2ccccc2)C(O)(c2ccccc2)C1 (stereo not drawn)	0.9	-3	10	22	0.8	9
O=C(OCc1cc2ccccc2[nH]c1=O)c1ccncc1	.	-1	.	.	.	-21
CC(=O)SC(C)CC(=O)NCc1ccccc1 (stereo not drawn)	0.9	0	10	42	0.6	-3
Cc1cc(C)nc(SCC(=O)Nc2ncc(C(F)(F)F)cc2Cl)n1	.	1	.	.	.	.
CCNC(=O)CCn1nc(-c2ccc(Cl)cc2)c2ccccc2c1=O	0.7	-4	31	65*	0.3	-11
O=C(Nc1nnc(SCc2ccc(Cl)cc2)s1)C1CC(=O)N(Cc2ccccc2)C1 (stereo not drawn)	.	4	.	.	.	.
CC(C)(C)c1[nH]nc2c1C(c1cccnc1)C(C#N)=C(N)O2 (stereo not drawn)	0.7	-2	29	22	0.8	.
CC(C)(C)NC(=S)Nc1ccc(Br)cc1	1	-4	-2	33	0.7	.
CCC(=O)Nc1cccc(-n2nnnc2SCC(=O)c2ccc(C)c(C)c2)c1	.	-1	.	.	.	.
CCOC(=O)C1CCN(S(=O)(=O)c2ccc(C(=O)OC)cc2)CC1	1	-1	1	6	0.9	-26
Cc1c(C(=O)OCC(=O)Nc2ccc3c(c2)OCO3)cccc1[N+](=O)[O-]	.	0	.	.	.	.
O=C(/C=C/c1ccccc1)N1CCN(c2ccccn2)CC1	0.5	0	53*	48	0.5	.
COc1ccccc1NS(=O)(=O)c1cccc(C(=O)NN)c1	1.2	-3	-19	97*	0	8
CCOC(=O)c1cccc(NC(=O)CSc2nc3ccccc3c(=O)n2CC)c1	0.5	-3	51*	8	0.9	-2
Nc1nc(SCc2ccccc2Cl)[nH]c(=O)c1-c1ccccc1	.	4	.	.	.	14
C=CCn1c(CCNC(=O)c2cccs2)nnc1SCC(=O)c1ccc(Cl)cc1	0.2	0	79*	78*	0.2	-10
Cc1ccc(NC(=O)CN(C)C(=O)COc2ccc(C(=O)c3ccc(F)cc3)cc2)cc1	.	-2	.	.	.	.
CCOC(=O)c1c(/N=C/N(C)C)sc(C(=O)OC)c1C	0.5	-2	50	78*	0.2	30
CCCS(=O)(=O)c1c(S(=O)(=O)CCC)c2c3ccccc3ccn2c1C(N)=O	1	-2	0	2	1	6
CCOC(=O)c1cccc(NC(=O)CSc2nc3ccccc3c(=O)n2CCOC)c1	0.4	-3	64*	27	0.7	-5
COC(=O)c1nnn(CC(=O)Nc2cccc(Cl)c2C)c1C(=O)OC	0.6	0	45	90*	0.1	-2
CC(C)N(C(=O)COC(=O)c1cc(Cl)cc(Cl)c1N)C(C)C	0.3	-1	66*	83*	0.2	27
O=C(NCc1ccccn1)c1ccc(CS(=O)(=O)Cc2ccc(Cl)cc2)o1	0.9	-1	7	13	0.9	7
CC#CC[N+](C)(C)CCCCCCCCCCCC	.	-5	.	.	.	.

Source: PubChem BioAssay (several laboratories)
